In PubChem BioAssay (NCATS):
Results filed as inconclusive are left out. The source made the active and inactive calls. The call rests on the fitted dose curve; in most records, active means well fitted curve in the direction sought with a large enough effect; inconclusive means small, poorly fitted or top-dose-only effect, or another doubt; inactive means no such curve, though single readings can be large; an effect the other way counts as inactive or inconclusive.

Tests used:
[1] = qHTS to identify inhibitors of the type 1 interferon - major histocompatibility complex class I in skeletal muscle: primary screen against the NCATS Pharmaceutical Collection (AID 1347407);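 further: luminescence of HiBiT knocked into endogenous HLA-B as interferon-induced MHC class I level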; further: potency means the concentration at half of the fitted maximal effect; on activity change, negative = inhibition: on the % scale 0 is the no-effect control and ±100 the full control effect
Outline: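 Compounds […] were added to CRISPR-engineered HLA-B-HiBiT C25cl48 human myoblasts with 4.0 ng/ml IFN-beta. After 24 hrs at 37 C, cells were lysed and HiBiT luminescence measured.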

[2] = biological target: Protein phosphatase 1D (Homo sapiens) (UniProt O15297); experiment: Rhodamine-PBP qHTS Assay for Modulators of WT P53-Induced Phosphatase 1 (WIP1) (AID 1347425); further: % of control where 0% means no effect
Outline: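 The read-out is the change in Rhodamine-PBP fluorescence (f1 - f0, ex 525/em 598 nm) as Pi is released, read each minute for 11 min. Final reaction: 5 nM WIP1, 10 uM phosphopeptide VEPPL-pS-QETFS, 10 uM Rh-PBP, 50 mM Tris-HCl pH 7.5, 30 mM MgCl2. Compound was preincubated with enzyme for 1 hour at room temperature.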

[3] = biological target: Calcium and integrin-binding protein 1 (Homo sapiens) (UniProt Q99828); experiment: Primary qHTS for Identification of Calcium Integrin Binding Protein 1 (CIB1) Competitor (AID 1508620); further: potency means the concentration at half of the fitted maximal effect;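 on activity change, negative = inhibition: GST tagged CIB1 binding a fluorescein labelled alphaIIb integrin peptide tracer; top concentration of the series differs between compounds; on the % scale 0 is the no-effect control and ±100 the full control effect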
Outline: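 CIB1-GST (1 uM final) and compound incubated 15 min at room temperature before adding FITC-alphaIIb peptide tracer (100 nM final). Competition for binding read by fluorescence polarization (ex 480, em 540) after another 15 min at room temperature.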

[4] = Primary qHTS for inhibitors of La Crosse Virus (LACV) - induced cell death in SH-SY5Y cells (AID 1508616);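 further: top concentration of the series differs between compounds; 0% = infected DMSO wells and 100% = uninfected DMSO wells; higher means more rescue of cells from virus-induced death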
Outline: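 Rescue of virus-induced death was read as ATPLite luminescence after 6 days at 37C, scaled between DMSO wells with LACV and without virus. Cells were SH-SY5Y, 6000/well, infected at 0.01 MOI after compound addition.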

[5] = biological target: Calcium and integrin-binding protein 1 (Homo sapiens) (UniProt Q99828); experiment: Confirmatory qHTS for Identification of Calcium Integrin Binding Protein 1 (CIB1) Competitor (AID 1508617); further: potency means the concentration at half of the fitted maximal effect; nearly all actives have a fitted effect of over 65% in size
Outline: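 Compounds at up to 114 uM final met 1 uM GST-tagged CIB1 for 15 min at room temperature (HEPES pH 7.4, 5 mM CaCl2). FITC-labelled alphaIIb peptide, 100 nM, added; polarization read after 15 min more.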

[6] = qHTS for inhibitors of adenylyl cyclases using a fission yeast platform: a pilot screen against the NCATS LOPAC library (AID 1347410);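 further: plate controls were DMSO vehicle for no effect and DPI positive control for full effect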
Outline: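 GFP from fbp1-GFP reporter, read by Acumen laser cytometry, indicates AC inhibition in fission yeast expressing AC9, GNAS and PDE4D2. Cells grown 18 h in the dark at 30C with compounds, final up to 57 uM.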

[7] = biological target: Single-stranded DNA cytosine deaminase (Homo sapiens) (UniProt Q9GZX7); experiment: Validation qHTS assay for inhibitors of Activation Induced Cytidine Deaminase (AID): AID signal (AID 1347429); further: on the % scale 0 is the no-effect control and ±100 the full control effect
Outline: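 Compounds (final up to 114 uM) preincubated with AID plus UDG; 250 nM DJC20/DJC23 substrate mix (4x stock) added, 4 hr at room temperature, then NaOH, 30 min. Read 1 fluorescence at 540 nm excitation, 590 nm emission.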

[8] = biological target: Calcium and integrin-binding protein 1 (Homo sapiens) (UniProt Q99828); experiment: Validation qHTS for Identification of Calcium Integrin Binding protein 1 (CIB1) Competitor (AID 1508618); further: on the % scale 0 is the no-effect control and ±100 the full control effect
Outline: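 CIB1-GST (1 uM final) incubated 15 min at room temperature with compounds (up to 114 uM), then FITC-labelled alphaIIb peptide (100 nM) added. FP read (Ex 480/Em 540) after 15 min, pH 7.4 buffer containing 5 mM CaCl2.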

Sequence of Single-stranded DNA cytosine deaminase (Homo sapiens) (Q9GZX7 whole entry, looked up): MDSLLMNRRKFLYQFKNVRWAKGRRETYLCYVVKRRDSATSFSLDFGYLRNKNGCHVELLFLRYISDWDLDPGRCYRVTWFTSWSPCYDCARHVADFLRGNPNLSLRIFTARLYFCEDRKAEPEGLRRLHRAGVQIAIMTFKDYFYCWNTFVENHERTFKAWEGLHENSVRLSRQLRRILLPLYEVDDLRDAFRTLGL
Sequence of Calcium and integrin-binding protein 1 (Homo sapiens) (Q99828 whole entry, looked up): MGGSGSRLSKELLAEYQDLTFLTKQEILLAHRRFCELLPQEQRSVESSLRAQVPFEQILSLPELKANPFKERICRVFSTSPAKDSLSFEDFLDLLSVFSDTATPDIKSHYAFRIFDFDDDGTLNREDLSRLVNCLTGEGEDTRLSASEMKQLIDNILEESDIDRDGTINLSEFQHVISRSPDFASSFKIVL
Sequence of Protein phosphatase 1D (Homo sapiens) (O15297 whole entry, looked up): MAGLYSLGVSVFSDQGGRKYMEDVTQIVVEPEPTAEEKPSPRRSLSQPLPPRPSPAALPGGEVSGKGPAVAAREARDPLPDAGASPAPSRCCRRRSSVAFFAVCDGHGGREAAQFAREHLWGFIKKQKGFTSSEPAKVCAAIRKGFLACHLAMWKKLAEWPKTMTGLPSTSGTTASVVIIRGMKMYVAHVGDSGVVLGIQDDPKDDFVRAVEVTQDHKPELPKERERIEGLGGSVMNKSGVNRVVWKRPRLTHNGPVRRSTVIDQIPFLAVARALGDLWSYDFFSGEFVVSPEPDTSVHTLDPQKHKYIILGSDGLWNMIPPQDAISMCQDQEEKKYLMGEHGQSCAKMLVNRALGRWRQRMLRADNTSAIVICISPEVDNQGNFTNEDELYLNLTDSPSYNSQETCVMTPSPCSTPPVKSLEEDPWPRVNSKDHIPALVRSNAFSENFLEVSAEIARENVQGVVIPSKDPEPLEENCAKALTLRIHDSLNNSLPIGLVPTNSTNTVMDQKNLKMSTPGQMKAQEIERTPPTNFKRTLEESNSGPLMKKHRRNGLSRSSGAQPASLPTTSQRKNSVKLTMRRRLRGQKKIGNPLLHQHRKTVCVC

O=c1c(-c2ccccc2)c1-c1ccccc1
inactive: Potency [1] | outcome [2] | Potency [3]

CC1(C)O[C@@H]2C[C@H]3[C@@H]4CCC5=CC(=O)CC[C@]5(C)[C@@]4(F)[C@@H](O)C[C@]3(C)[C@]2(C(=O)CCl)O1
inactive: Potency [1] | outcome [2] | Potency [4] | Potency [3]

c1ccc(CNCCNCc2ccccc2)cc1
inactive: Potency [1] | outcome [2] | Potency [4] | Potency [3]

CC(=O)CC(c1ccc([N+](=O)[O-])cc1)c1c(O)c2ccccc2oc1=O (stereo unspecified)
inactive: Potency [4] | Potency [3]
active: Potency [1] 1.49 µM

Cc1ccccc1C(=O)Nc1ccc(C(=O)N2CCCC(N(C)C)c3ccccc32)cc1 (stereo unspecified)
inactive: Potency [1] | Potency [3]

C/C=C(/C(=C/C)c1ccc(O)cc1)c1ccc(O)cc1
inactive: Potency [1] | Potency [4] | Potency [3]

COc1ccc(C2C(=O)c3ccccc3C2=O)cc1
inactive: Potency [1] | outcome [2] | Potency [4] | Potency [3]

CCOc1ccc2nc3cc(N)ccc3c(N)c2c1
inactive: Potency [1] | outcome [2]
active: Potency [5] 25.1 µM | Potency [3] 44.7 µM

c1ccc(-c2ccc(C(c3ccccc3)n3ccnc3)cc2)cc1 (stereo unspecified)
inactive: Potency [1] | outcome [2] | Potency [3]

Cc1cc(N)c2cc(NC(=O)Nc3ccc4nc(C)cc(N)c4c3)ccc2n1
inactive: Potency [1] | outcome [2] | Potency [3]

NC[C@H]1O[C@H](O[C@H]2[C@H](O[C@@H]3O[C@H](CO)[C@@H](O)[C@H]3O)C(O)[C@H](N)C[C@@H]2N)[C@H](N)[C@@H](O)[C@@H]1O (stereo partly specified)
inactive: activity change, negative = inhibition [1] -10.7% [at 9.18 µM] | activity change [4] -8.96% [at 0.858 µM] | Potency [3]

CCCCC(CC)CN=C(N)NC(N)=NCCCCCCN=C(N)NC(N)=NCC(CC)CCCC (stereo unspecified)
inactive: outcome [2]
active: Potency [1] 14.9 µM | Potency [5] 28.2 µM

N[C@H](Cc1c[nH]c2ccccc12)C(=O)O
inactive: Potency [1] | Potency [4] | Potency [3]

CN1CCC(=C2c3ccccc3Sc3ccccc32)CC1
inactive: Potency [1] | outcome [2] | Potency [4] | Potency [3]

CCOC(=O)OC(C)OC1=C(C(=O)Nc2ccccn2)N(C)S(=O)(=O)c2ccccc21 (stereo unspecified)
inactive: Potency [1] | Potency [4] | Potency [3]

CC(=O)[C@H]1CC[C@H]2[C@@H]3C[C@H](C)C4=CC(=O)CC[C@]4(C)[C@H]3[C@@H](O)C[C@]12C
inactive: Potency [1] | outcome [2] | Potency [4] | Potency [3]

Cc1cccc(C)c1NC(=O)CN1CCN(CCCC(c2ccc(F)cc2)c2ccc(F)cc2)CC1
inactive: Potency [1] | outcome [2] | Potency [4] | Potency [3]

NC(=O)C(=O)N/N=C/c1ccc([N+](=O)[O-])o1
inactive: Potency [1] | outcome [2] | Potency [4] | Potency [3]

C[C@@H]1CN(CCCn2c3ccccc3c3ccccc32)C[C@H](C)N1
inactive: Potency [1] | outcome [2] | Potency [4] | Potency [3]

CCC(=O)c1c(O)cc(O)cc1O
inactive: Potency [1] | Potency [4] | Potency [3]

CC(C)=CCC1C(=O)N(c2ccccc2)N(c2ccccc2)C1=O
inactive: Potency [4]
active: Potency [1] 18.7 µM

CN(C)/N=N/c1nc[nH]c1C(N)=O
inactive: Potency [1] | outcome [2] | Potency [4] | Potency [3]

CCN(CC)CCOC(=O)C(c1ccccc1)C1CCCCC1 (stereo unspecified)
inactive: Potency [1] | outcome [2] | Potency [4] | Potency [3]

CC(Cc1cccc(C(F)(F)F)c1)NCCOC(=O)c1ccccc1 (stereo unspecified)
inactive: Potency [1] | outcome [2] | Potency [3]

Cc1c(C(N)=O)cc([N+](=O)[O-])cc1[N+](=O)[O-]
inactive: Potency [1] | outcome [2] | Potency [4] | Potency [3]

Cc1ncc(CSSCc2cnc(C)c(O)c2CO)c(CO)c1O
inactive: Potency [1] | outcome [2] | Potency [4] | Potency [3]

CCCC1O[C@@H]2C[C@H]3[C@@H]4CCC5=CC(=O)C=C[C@]5(C)[C@H]4[C@@H](O)C[C@]3(C)[C@]2(C(=O)CO)O1 (stereo partly specified)
inactive: outcome [6] | Potency [7] | Potency [4] | outcome [8]

Nc1cc(Cl)c(NC2=NCCN2)c(Cl)c1
inactive: outcome [6] | Potency [7] | Potency [4] | outcome [8]

CC(C)COC(=O)OCN1C(=O)CN(CCN2CC(=O)N(COC(=O)OCC(C)C)C(=O)C2)CC1=O
inactive: outcome [6] | Potency [7] | outcome [8]

CN1C2CCC1CC(OC(=O)c1c[nH]c3ccccc13)C2 (stereo unspecified)
inactive: outcome [6] | Potency [7] | Potency [4] | outcome [8]

N[C@@H](Cc1cnc[nH]1)C(=O)O
inactive: outcome [6] | Potency [7] | outcome [8]

CC(CCc1ccccc1)NCC(O)c1ccc(O)c(C(N)=O)c1 (stereo unspecified)
inactive: outcome [6] | Potency [7] | Potency [4] | outcome [8] | Potency [3]

O=C1CCC(c2ccc(-n3ccnc3)cc2)=NN1
inactive: outcome [6] | Potency [7] | Potency [4] | outcome [8]
